Assay results from PubChem BioAssay.
Active and inactive are the calls of the source. Unless noted, the rule behind the calls is not given here.

Legend:
[1] = HepG2 liver cancer cell viability effects, profiling panel, resazurin fluorescence, 24 h, PK04 Diversity Set (AID 1172); conditions: higher = more signal
[2] = basal S. cerevisiae growth modulation, no modifier, primary screen, OD600, strain BY4716, 24 h, basal condition (AID 1173); conditions: OD600, 24 h, higher = more signal, called active from +8 up or from −8 down
[3] = MM1S myeloma cell viability, profiling panel, resazurin fluorescence, basal, 24 h, PK04 Diversity Set (AID 1174); conditions: higher = more signal, called active from +8 up or from −8 down;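 note: MM1S multiple myeloma cell line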
[4] = biological target: Dihydroorotate dehydrogenase (quinone), mitochondrial (Plasmodium falciparum (isolate 3D7)) (UniProt Q08210); experiment: PfDHODH enzyme inhibitors, primary screen, biochemical, C-terminal His tag, absorbance 600 nm (AID 1175); conditions: DCIP absorbance 600 nm, higher = more signal, called active from +8 up or from −8 down;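 note: recombinant parasite enzyme with a five histidine tag at its C terminus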
[5] = P. aeruginosa biofilm formation inhibitors, primary screen, strain PAO1, LB-PBS medium, absorbance 600 nm (AID 1176); conditions: P. aeruginosa PAO1 growth/biofilm, A600, 12 h; higher = more signal
[6] = S. cerevisiae RM11-1a growth modifiers, primary screen, strain RM11-1a, OD600, basal, 24 h (AID 1177); conditions: OD600, 24 h, higher = more signal, called active from +8 up or from −8 down;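 note: cultures grown under basal conditions with no added stressor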
[7] = E. coli acrAB mutant growth effects, primary screen, E. coli filamentation inducers, strain DRC39, OD650, 24 h (AID 1178); conditions: higher = more signal, called active from +8 up or from −8 down;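 note: growth measured as culture turbidity by optical density at 650 nm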
[8] = E. coli acrAB mutant growth effects, primary screen, E. coli filamentation inducers, strain DRC39, OD650, 48 h (AID 1179);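 note: screen aims at cell division blockers that make cells filament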; conditions: E. coli DRC39 delta-acrAB growth, higher = more signal, called active from +8 up or from −8 down
[9] = RPMI8226 myeloma cell viability, profiling panel, resazurin fluorescence, basal, 24 h, PK04 Diversity Set (AID 1180); conditions: higher = more signal;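 note: RPMI8826 multiple myeloma cell line at 5000 cells per well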
[10] = biological target: E3 ubiquitin-protein ligase XIAP (Homo sapiens) (UniProt P98170); experiment: XIAP binders, primary screen, biophysical, small-molecule microarray, fluorescence 635 nm (AID 1181); conditions: small-molecule microarray binding, higher = more signal;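 note: score merges 667 nm emission and signal to noise over triplicate slides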
[11] = tested on: XIP peptide (Xip251-270) binding; experiment: small-molecule binders of XIP peptide, primary screen, biochemical, small-molecule microarray, fluorescence 635/667 nm, 0.1 µg/mL protein (AID 1182); conditions: fluorescent protein binding, 635 nm, higher = more signal, called active from +8 up or from −8 down
[12] = tested on: XIP peptide (Xip251-270); experiment: small-molecule binders of XIP peptide, primary screen, biochemical, small-molecule microarray, fluorescence 635/667 nm, 0.5 µg/mL protein (AID 1183); conditions: small-molecule microarray binding, fluorescence 635 nm; higher = more signal
[13] = Plasmodium falciparum growth inhibition, primary screen, strain 3D7, DAPI fluorescence, 100 nL (AID 1184);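 note: parasites grown inside human red blood cells in medium with human serum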; conditions: P. falciparum 3D7 growth, 3 d, higher = more signal
[14] = biological target: Homeobox protein Hox-A13 (Mus musculus) (UniProt Q62424); experiment: inhibitors of HoxA13-DNA binding, primary screen, biochemical, fluorescence polarization, labeled oligonucleotide (AID 1185); conditions: 15 min, higher = more signal, called active from +8 up or from −8 down
[15] = inhibitors of hydroxyurea-induced Chk1 phosphorylation, primary screen, imaging, HeLa, phospho-Chk1 antibody, percent positive cells (AID 1186); conditions: hydroxyurea-induced phospho-Chk1 immunofluorescence imaging, higher = more signal
[16] = inhibitors of hydroxyurea-induced Chk1 phosphorylation, primary screen, imaging, HeLa, phospho-Chk1 nuclear intensity (AID 1187); conditions: hydroxyurea-induced phospho-Chk1 immunofluorescence imaging, higher = more signal

Chain of Dihydroorotate dehydrogenase (quinone), mitochondrial (Plasmodium falciparum (isolate 3D7)) (Q08210 whole entry, looked up): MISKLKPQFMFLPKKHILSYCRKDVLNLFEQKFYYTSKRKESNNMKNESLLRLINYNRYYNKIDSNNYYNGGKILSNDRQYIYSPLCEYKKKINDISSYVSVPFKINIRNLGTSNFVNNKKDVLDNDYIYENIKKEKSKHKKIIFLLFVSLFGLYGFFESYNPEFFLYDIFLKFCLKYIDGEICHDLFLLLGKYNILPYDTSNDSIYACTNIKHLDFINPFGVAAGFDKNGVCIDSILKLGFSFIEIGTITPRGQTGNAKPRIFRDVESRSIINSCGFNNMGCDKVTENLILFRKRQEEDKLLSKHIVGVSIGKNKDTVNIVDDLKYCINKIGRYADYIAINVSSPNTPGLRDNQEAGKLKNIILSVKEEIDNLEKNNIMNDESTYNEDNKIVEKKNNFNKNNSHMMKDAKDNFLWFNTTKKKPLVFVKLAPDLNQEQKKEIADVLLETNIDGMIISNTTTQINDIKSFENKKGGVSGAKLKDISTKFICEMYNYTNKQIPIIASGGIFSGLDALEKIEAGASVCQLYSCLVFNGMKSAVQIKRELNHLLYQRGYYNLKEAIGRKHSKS
Chain of E3 ubiquitin-protein ligase XIAP (Homo sapiens) (P98170 whole entry, looked up): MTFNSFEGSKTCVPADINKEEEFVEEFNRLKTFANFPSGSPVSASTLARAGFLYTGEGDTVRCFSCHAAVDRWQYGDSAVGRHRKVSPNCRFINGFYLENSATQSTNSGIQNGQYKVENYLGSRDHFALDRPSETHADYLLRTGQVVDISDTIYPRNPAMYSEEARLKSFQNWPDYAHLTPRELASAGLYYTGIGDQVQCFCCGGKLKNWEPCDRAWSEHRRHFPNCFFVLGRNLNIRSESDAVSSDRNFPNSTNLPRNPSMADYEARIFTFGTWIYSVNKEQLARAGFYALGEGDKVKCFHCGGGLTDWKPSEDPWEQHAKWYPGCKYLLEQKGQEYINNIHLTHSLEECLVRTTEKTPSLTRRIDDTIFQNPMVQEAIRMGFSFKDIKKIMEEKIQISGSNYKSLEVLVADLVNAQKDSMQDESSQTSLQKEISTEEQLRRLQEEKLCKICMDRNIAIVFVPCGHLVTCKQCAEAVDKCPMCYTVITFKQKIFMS
Chain of Homeobox protein Hox-A13 (Mus musculus) (Q62424 whole entry, looked up): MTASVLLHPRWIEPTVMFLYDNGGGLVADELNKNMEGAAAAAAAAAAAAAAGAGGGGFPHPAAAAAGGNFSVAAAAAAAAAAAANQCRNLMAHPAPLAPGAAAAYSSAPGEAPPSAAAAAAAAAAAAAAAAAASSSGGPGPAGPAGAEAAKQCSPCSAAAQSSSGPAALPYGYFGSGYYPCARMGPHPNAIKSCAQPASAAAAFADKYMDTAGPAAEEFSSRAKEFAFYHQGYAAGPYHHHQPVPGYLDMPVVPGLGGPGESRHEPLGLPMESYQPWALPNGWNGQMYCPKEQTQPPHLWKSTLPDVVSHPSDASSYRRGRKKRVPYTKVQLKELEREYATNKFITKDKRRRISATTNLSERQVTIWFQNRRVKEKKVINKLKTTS

Structure (SMILES)	z-score [1]	z-score [2]	z-score [3]	composite z-score [4]	z-score [5]	z-score [6]	z-score [7]	z-score [8]	z-score [9]	composite z-score [10]	composite z-score [11]	composite z-score [12]	z-score [13]	z-score [14]	z-score [15]	z-score [16]
O=C1OCCC/C=C\[C@H]2OC34C=CCN(c5ccc6ccccc6c5)C(=O)[C@H]3N(CCCCCO)C(=O)[C@@H]4C12 (stereo not given in full)	0.0877	-0.801 (inactive)	-0.377 (inactive)	-0.338 (inactive)	-0.649 (inactive)	-0.878 (inactive)	0.352 (inactive)	-0.005 (inactive)	0.408	-0.0541	0.0867 (inactive)	0.0861	1.73	-4.94 (inactive)	0.715 (inactive)	-0.0708 (inactive)
CC1CC/C=C\[C@H]2OC34C=CCN(c5ccc6ccccc6c5)C(=O)[C@H]3N(CCO)C(=O)[C@@H]4C2C(=O)O1 (stereo not given in full)	-0.854	-0.635 (inactive)	-1.03 (inactive)	-0.509 (inactive)	0.826 (inactive)	-0.471 (inactive)	-0.726 (inactive)	-0.867 (inactive)	0.0886	0.0728	0.866 (inactive)	0.492	-0.607	-5.51 (inactive)	-0.209 (inactive)	-0.434 (inactive)
CC[C@@H]1C=C(C(=O)O)[C@H](c2cccc3ccccc23)N1S(=O)(=O)c1ccc(C)cc1	-0.359	0.518 (inactive)	-0.653 (inactive)	0.859 (inactive)	0.546 (inactive)	-0.43 (inactive)	-0.624 (inactive)	0.225 (inactive)	-1	-0.359	0.406 (inactive)	0.437	-0.509	-1.85 (inactive)	-1.25 (inactive)	-1.44 (inactive)
CC(c1ccccc1)C(O)C1C=CC2C(=O)N(c3ccccc3)C(=O)C2N1Nc1ccccc1 (stereo not given)	-1.45	-0.652 (inactive)	-1.4 (inactive)	-0.191 (inactive)	0.67 (inactive)	0.0166 (inactive)	-0.0789 (inactive)	-0.565 (inactive)	-1.28	0.255	1.06 (inactive)	0.807	-0.417	-2.4 (inactive)	0.2 (inactive)	0.175 (inactive)
CCCC=C(CCC)[C@@H](NC(=O)OCC(C)C)c1ccccc1	-0.624	1.08 (inactive)	-0.863 (inactive)	-4.03 (inactive)	2.77 (inactive)	0.396 (inactive)	-0.526 (inactive)	-1.64 (inactive)	0.0342	-0.0852	-0.0053 (inactive)	0.45	-1.02	2.97 (inactive)	0.714 (inactive)	0.115 (inactive)
COC(=O)[C@@]1(Cc2ccc(F)cc2)[C@H]2c3cc(C(=O)N(C)C)n(Cc4ccc(C)o4)c3C[C@H]2CN1C(=O)c1ccccc1	-0.0869	0.241 (inactive)	0.003 (inactive)	-0.631 (inactive)	0.467 (inactive)	-0.0282 (inactive)	-0.359 (inactive)	-0.192 (inactive)	-0.0803	1.87	1.66 (inactive)	0.665	-1.44	-2.94 (inactive)	0.262 (inactive)	-0.0286 (inactive)
CCCCN1CC=CC23O[C@@H]4C=CCOC(=O)[C@@H]4[C@H]2C(=O)N(CCCCCCO)[C@@H]3C1=O (stereo not given in full)	-0.556	0.0518 (inactive)	0.0626 (inactive)	-0.838 (inactive)	-0.112 (inactive)	-0.55 (inactive)	0.272 (inactive)	0.25 (inactive)	-0.386	0.245	1.31 (inactive)	-1.46	-0.198	-4.53 (inactive)	-0.0344 (inactive)	-0.364 (inactive)
O=C1C2C=CC(C(O)c3cc(C(F)(F)F)cc(C(F)(F)F)c3)N(Nc3ccccc3)C2C(=O)N1c1ccccc1 (stereo not given)	-0.621	-3.15 (inactive)	-1.87 (inactive)	0.399 (inactive)	1.41 (inactive)	0.596 (inactive)	-0.921 (inactive)	-0.284 (inactive)	-2.49	0.0191	0.926 (inactive)	0.197	0.0018	-2.82 (inactive)	0.0811 (inactive)	-0.017 (inactive)
C=CCC(OC(C)=O)[C@@H]1[C@@H](N(Cc2cc3ccccc3o2)C(=O)Cc2ccc(OC)cc2)c2cc(OCCCO)ccc2N1C(=O)c1ccc2ccccc2c1 (stereo not given in full)	-1.5	-0.256 (inactive)	-0.0928 (inactive)	0.164 (inactive)	-0.227 (inactive)	-0.226 (inactive)	-0.629 (inactive)	-1.05 (inactive)	-0.516	0.0374	0.0999 (inactive)	0.167	-2.47	-1.6 (inactive)	0.556 (inactive)	0.877 (inactive)
CCCCC(=C=CC[C@@H](O)c1ccc(CO)o1)CCO	1.15	-0.205 (inactive)	-0.438 (inactive)	-0.594 (inactive)	0.838 (inactive)	0.175 (inactive)	1.54 (inactive)	1.12 (inactive)	1.22	0.128	0.54 (inactive)	0.218	0.0728	-4.16 (inactive)	-0.364 (inactive)	-0.13 (inactive)
COc1ccc([Si](C)(C)[C@@H]2[C@@H](CCO)O[C@]3(C(=O)N(Cc4cccc(N5CCOC5=O)c4)c4ccccc43)[C@H]2C)cc1	-1.09	2.41 (inactive)	-3.35 (inactive)	-0.346 (inactive)	2.95 (inactive)	6.05 (inactive)	1.4 (inactive)	0.44 (inactive)	-2.78	-0.0599	0.473 (inactive)	0.332	-2.54	-4.2 (inactive)	-0.609 (inactive)	-0.553 (inactive)
O=C(NCc1ccccc1)[C@@H]1c2ccccc2C(=O)N(C2Cc3ccccc3C2)[C@H]1c1ccc(CO)cc1	-0.786	0.848 (inactive)	-0.139 (inactive)	0.211 (inactive)	0.581 (inactive)	0.644 (inactive)	0.0426 (inactive)	-0.15 (inactive)	0.12	-0.133	0.72 (inactive)	0.731	-0.276	-2.13 (inactive)	0.26 (inactive)	-0.16 (inactive)
COc1cc2c(cc1O)C=[N+](Cc1cc3c(cc1Br)OCO3)CC2	-0.532	0.384 (inactive)	-1.29 (inactive)	0.707 (inactive)	0.0898 (inactive)	0.593 (inactive)	-0.31 (inactive)	-0.3 (inactive)	-0.566	-0.252	-0.105 (inactive)	1.1	-1.88	-3.19 (inactive)	-0.126 (inactive)	-0.203 (inactive)
CO[C@H]1O[C@H](CO)[C@@H](OC(=O)Nc2ccc(Br)cc2)[C@@H]2OC(=O)[C@H](Cc3cccc(Br)c3)C/C=C/C[C@@H](Cc3cccc(Br)c3)C(=O)O[C@@H]12	-1.34	-1.89 (inactive)	-1.79 (inactive)	-2.81 (inactive)	0.594 (inactive)	0.459 (inactive)	0.778 (inactive)	0.69 (inactive)	-1.45	-0.16	0.406 (inactive)	0.467	-1.55	1.51 (inactive)	-0.423 (inactive)	-0.471 (inactive)
CC(C)NC(=O)[C@@]1(Cc2ccccc2I)c2ccccc2C(=O)N(Cc2ccccc2Cl)[C@H]1c1ccc(CO)cc1	-0.344	-0.673 (inactive)	0.179 (inactive)	0.0754 (inactive)	-0.103 (inactive)	0.818 (inactive)	0.107 (inactive)	-0.706 (inactive)	-0.0558	0.0049	0.705 (inactive)	0.615	0.0173	-3.93 (inactive)	-0.0537 (inactive)	0.1 (inactive)
CN(C)CCCCCCNC(=O)[C@@H]1C[C@@H]2C(=O)N3CCC[C@H]3C(=O)N2[C@@H]1c1ccc(O)cc1	-0.627	-0.732 (inactive)	-0.235 (inactive)	-1.7 (inactive)	1.82 (inactive)	-2.55 (inactive)	0.966 (inactive)	1.64 (inactive)	-0.198	0.117	2.98 (inactive)	0.929	0.199	0.647 (inactive)	-0.849 (inactive)	-0.147 (inactive)
O=C(O)[C@H]1C[C@H]2C(=O)N3CCC[C@H]3C(=O)N2[C@H]1c1ccc(O)cc1	0.684	-0.171 (inactive)	1.1 (inactive)	-0.453 (inactive)	0.0778 (inactive)	0.208 (inactive)	0.408 (inactive)	0.715 (inactive)	1.07	0.125	-0.469 (inactive)	-0.0016	0.351	-1.01 (inactive)	0.272 (inactive)	0.267 (inactive)
CCCC=C(CCC)[C@@H](NS(=O)(=O)c1ccc(Cl)cc1)c1ccc(C(=O)OC)cc1	1.16	0.295 (inactive)	0.349 (inactive)	-0.336 (inactive)	-0.719 (inactive)	-0.907 (inactive)	0.198 (inactive)	-1.16 (inactive)	0.0665	-0.122	-0.126 (inactive)	0.536	0.198	-1.43 (inactive)	0.47 (inactive)	0.175 (inactive)
CC(=O)n1cc(C(O)C2C=CC3C(=O)NC(=O)C3N2Nc2ccccn2)c2ccccc21 (stereo not given)	-1.3	0.627 (inactive)	-1.67 (inactive)	0.496 (inactive)	1.33 (inactive)	0.605 (inactive)	-0.641 (inactive)	-0.109 (inactive)	-1.31	0.07	-0.251 (inactive)	0.785	0.249	-2.99 (inactive)	0.5 (inactive)	-0.392 (inactive)
OCC1C=C(/C=C/c2ccccc2)CN1Cc1ccccc1Br (stereo not given)	0.233	-9.92 (active)	-0.813 (inactive)	-0.0313 (inactive)	-0.0461 (inactive)	-0.877 (inactive)	1.79 (inactive)	0.183 (inactive)	-0.589	-0.122	1.74 (inactive)	0.698	-0.982	-2.19 (inactive)	-0.449 (inactive)	-0.283 (inactive)
